Assay [1] can be described thus: optical density shifts of acrAB sulA E. coli – strain DRC41, OD650, 48 h, E. coli filamentation inducer project, primary screen (AID 1152).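 Also: E. coli MC1000 strain DRC41 lacking acrAB efflux pump and sulA.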 Particulars: higher = more signal, called active from +8 up or from −8 down.
A short description of assay [2]: probe aLefty1 binding on compound microarray – biochemical, small-molecule microarray, 635/667 nm fluorescence, primary screen (AID 1153).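 Also: score merges spot fluorescence with signal-to-noise ratio from the scanned slide images.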 As to conditions: higher = more signal.
A short description of assay [3]: plasmodial surface anion channel blockers, osmotic lysis – cell-based, P. falciparum Indochina, OD700, 1 h, primary screen (AID 1154). As to conditions: P. falciparum Indochina infected RBC osmotic lysis, higher = more signal, called active from +8 up or from −8 down.
Assay [4] can be described thus: plasmodial surface anion channel blockers, osmotic lysis – cell-based, P. falciparum Indochina, OD700, 2 h, primary screen (AID 1155).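 Also: lysis reports solute entry through the parasite surface anion channel PSAC.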 As to conditions: P. falciparum Indochina infected erythrocytes, higher = more signal, called active from +8 up or from −8 down.
A short description of assay [5]: changes in parasitized red cell lysis, either direction – P. falciparum Indochina, OD700, 3 h, PSAC antagonist project, primary screen (AID 1156). Particulars: P. falciparum-infected erythrocytes, osmotic lysis, higher = more signal, called active from +8 up or from −8 down.
Assay [6] in a line: plasmodial surface anion channel blockers, osmotic lysis – cell-based, P. falciparum Indochina, OD700, 18 h, primary screen (AID 1157). Particulars: P. falciparum Indochina infected erythrocytes, osmotic lysis OD700, 18 h; higher = more signal, called active from +8 up or from −8 down.
Assay [7] is described as follows: S6 kinase pathway phospho-S6 level changes – cell-based, A549, cytoblot, luminescence, serum-stimulated, primary screen (AID 1158).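 Also: serum-stimulated A549 lung adenocarcinoma cells; signal is phosphorylated S6 detected by cytoblot immunostaining with HRP secondary.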 Particulars: 5 h, higher = more signal.
Assay [8] deals with NADPH oxidase 2 (Homo sapiens) (UniProt P04839). In words: compounds shifting NOX2 Amplex Red fluorescence – cell-based, HEK293-NOX2, PMA-stimulated, NOX inhibitor project, primary screen (AID 1159). Also: test concentration not given here. As to conditions: 45 min, higher = more signal, called active from +8 up or from −8 down.
Assay [9] addresses NADPH oxidase 4 (Homo sapiens) (UniProt Q9NPH5). The assay can be described thus: compounds shifting NOX4 Amplex Red fluorescence – cell-based, HEK293-NOX4, tetracycline-induced, NOX inhibitor project, primary screen (AID 1160). Particulars: HEK293-NOX4, Amplex Red H2O2 fluorescence, 45 min; higher = more signal, called active from +8 up or from −8 down.
In assay [10] the target is NADPH oxidase 5 (Homo sapiens) (UniProt Q96PH1). The assay can be described thus: compounds shifting NOX5 Amplex Red fluorescence – cell-based, HEK293-NOX5, NOX inhibitor project, primary screen (AID 1161). As to conditions: HEK293-NOX5, ionomycin, 45 min, higher = more signal.
Assay [11] is described as follows: compound effects on lung adenocarcinoma cell viability – A549, calcein-AM fluorescence, 48 h, basal, profiling panel (AID 1162). Also: test concentration not given here. Particulars: higher = more signal.
Assay [12] is described as follows: compound effects on differentiated 3T3-L1 adipocyte viability – cell-based, 3T3-L1 adipocytes, calcein-AM fluorescence, 48 h, basal, profiling panel (AID 1163). Also: test concentration not given here. Particulars: 3T3-L1 adipocytes viability, higher = more signal.
Assay [13] can be described thus: compound effects on hepatocellular carcinoma cell viability – HepG2, calcein-AM fluorescence, 48 h, basal, profiling panel (AID 1164). Also: test concentration not given here. As to conditions: higher = more signal.
The nature of assay [14]: compound effects on multiple myeloma cell viability – MM1S, calcein-AM fluorescence, 48 h, basal, profiling panel (AID 1165). Also: test concentration not given here. As to conditions: higher = more signal.
The nature of assay [15]: calcein-AM signal in unstimulated myeloma cells – cell-based, calcein-AM fluorescence, 48 h, PK04 Diversity Set, profiling panel (AID 1166).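 Also: cells grown under basal conditions without added stimulus; test concentration not given here.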 Particulars: RPMI8226 myeloma viability, higher = more signal.
A short description of assay [16]: JC-1 mitochondrial signal, unstimulated HepG2 cells – cell-based, JC-1 fluorescence, 24 h, 100 nL compound, profiling panel (AID 1167). Also: test concentration not given here. Particulars: HepG2 mitochondrial potential, higher = more signal.
Assay [17] in a line: JC-1 mitochondrial signal, unstimulated adipocytes – cell-based, JC-1 fluorescence, 3T3-L1 adipocytes, 24 h, 100 nL compound, profiling panel (AID 1168). Also: test concentration not given here. As to conditions: JC-1 mitochondrial fluorescence, higher = more signal, called active from +8 up or from −8 down.
Assay [18] can be described thus: JC-1 mitochondrial signal, unstimulated myeloma cells – cell-based, JC-1 fluorescence, RPMI8226, 24 h, 100 nL compound, profiling panel (AID 1169). Also: test concentration not given here. As to conditions: JC-1 mitochondrial potential fluorescence, higher = more signal.
Assay [19] is described as follows: JC-1 mitochondrial signal, unstimulated MM1S myeloma – cell-based, JC-1 fluorescence, 24 h, 100 nL compound, profiling panel (AID 1170). Also: test concentration not given here. As to conditions: MM1S mitochondrial potential, higher = more signal.
A short description of assay [20]: resazurin metabolic signal in A549 cells – cell-based, resazurin fluorescence, 24 h, PK04 Diversity Set, profiling panel (AID 1171). Also: test concentration not given here. Particulars: A549 viability, higher = more signal, called active from +8 up or from −8 down.

This is an account of results in PubChem BioAssay.

Calls of active or inactive are those of the source.

Sequence of NADPH oxidase 4 (Homo sapiens) (Q9NPH5 whole entry, looked up): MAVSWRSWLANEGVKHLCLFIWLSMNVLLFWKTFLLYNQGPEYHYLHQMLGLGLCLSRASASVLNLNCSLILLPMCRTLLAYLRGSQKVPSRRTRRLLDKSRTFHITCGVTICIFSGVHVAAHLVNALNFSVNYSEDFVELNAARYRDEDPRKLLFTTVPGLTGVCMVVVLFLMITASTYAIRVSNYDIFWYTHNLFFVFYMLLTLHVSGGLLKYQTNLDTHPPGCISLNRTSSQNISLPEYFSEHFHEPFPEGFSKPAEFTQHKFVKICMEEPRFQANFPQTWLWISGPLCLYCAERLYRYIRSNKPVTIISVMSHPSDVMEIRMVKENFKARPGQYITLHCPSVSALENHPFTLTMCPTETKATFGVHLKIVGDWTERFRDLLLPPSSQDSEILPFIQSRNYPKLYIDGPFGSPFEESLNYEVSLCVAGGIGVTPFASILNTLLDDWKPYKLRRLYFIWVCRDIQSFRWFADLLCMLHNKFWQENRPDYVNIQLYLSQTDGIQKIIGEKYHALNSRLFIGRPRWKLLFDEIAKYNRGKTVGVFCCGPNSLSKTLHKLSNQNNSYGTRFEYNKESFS
Sequence of NADPH oxidase 5 (Homo sapiens) (Q96PH1 whole entry, looked up): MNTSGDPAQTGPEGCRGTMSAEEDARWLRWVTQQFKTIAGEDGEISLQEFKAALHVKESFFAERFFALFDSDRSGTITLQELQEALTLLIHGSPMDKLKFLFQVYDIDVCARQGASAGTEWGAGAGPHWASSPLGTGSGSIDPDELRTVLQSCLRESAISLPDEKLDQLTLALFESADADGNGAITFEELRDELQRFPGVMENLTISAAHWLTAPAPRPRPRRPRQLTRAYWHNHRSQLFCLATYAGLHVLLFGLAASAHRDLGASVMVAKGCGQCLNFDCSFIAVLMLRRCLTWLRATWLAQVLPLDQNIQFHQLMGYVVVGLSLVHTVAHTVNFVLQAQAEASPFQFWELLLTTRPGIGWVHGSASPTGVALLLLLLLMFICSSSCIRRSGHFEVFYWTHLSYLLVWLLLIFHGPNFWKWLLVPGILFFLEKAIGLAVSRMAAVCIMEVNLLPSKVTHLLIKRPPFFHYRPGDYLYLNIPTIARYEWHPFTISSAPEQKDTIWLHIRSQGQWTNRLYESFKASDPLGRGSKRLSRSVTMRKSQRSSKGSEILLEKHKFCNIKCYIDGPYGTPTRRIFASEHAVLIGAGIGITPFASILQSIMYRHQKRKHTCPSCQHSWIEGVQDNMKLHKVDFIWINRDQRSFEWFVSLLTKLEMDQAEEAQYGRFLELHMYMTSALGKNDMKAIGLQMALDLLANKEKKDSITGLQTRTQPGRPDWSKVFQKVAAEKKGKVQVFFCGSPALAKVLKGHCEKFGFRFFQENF
Sequence of NADPH oxidase 2 (Homo sapiens) (P04839 whole entry, looked up): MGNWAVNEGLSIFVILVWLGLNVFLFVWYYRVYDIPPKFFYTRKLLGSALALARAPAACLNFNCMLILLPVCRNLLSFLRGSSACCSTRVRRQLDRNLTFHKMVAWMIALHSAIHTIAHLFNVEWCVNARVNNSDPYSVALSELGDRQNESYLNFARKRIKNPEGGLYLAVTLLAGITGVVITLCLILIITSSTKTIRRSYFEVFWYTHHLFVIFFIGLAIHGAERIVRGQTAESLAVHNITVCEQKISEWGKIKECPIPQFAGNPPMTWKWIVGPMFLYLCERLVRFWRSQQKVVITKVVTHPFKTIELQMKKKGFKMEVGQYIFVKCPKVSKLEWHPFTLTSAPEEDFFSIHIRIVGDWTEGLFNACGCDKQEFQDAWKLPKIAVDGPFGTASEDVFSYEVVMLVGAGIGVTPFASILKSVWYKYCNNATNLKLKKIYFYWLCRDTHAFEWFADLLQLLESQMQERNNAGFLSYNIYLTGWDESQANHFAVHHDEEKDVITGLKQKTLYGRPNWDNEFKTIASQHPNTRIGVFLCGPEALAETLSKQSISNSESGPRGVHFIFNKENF

For the compound `Cc1ccc(C2CC=C(C(=O)O)CN2S(=O)(=O)c2ccc(C)cc2)cc1` (stereo not given), the z-score is -1.29 (inactive) in assay [1]; 1.26 (inactive) in [3]; 0.838 (inactive) in assay [4]; 0.927 (inactive) in assay [5]; 0.98 (inactive) in assay [6]; -0.51 in assay [7]. Moreover, the z-score in assay [8] was -0.446 (inactive); in assay [9], -1.44 (inactive); in [10], 0.321; in assay [11], -0.789; in [12], 0.171; in assay [13], -1.04. Besides, the z-score in assay [14] is -1.07; in assay [15] it was -1.65; in [16], -0.0791; in assay [17] it was -0.516 (inactive); in assay [18] it was -0.187; in assay [19] it was -0.296. Also, the z-score in [20] is -0.716 (inactive). Besides, in [2], the composite z-score is -0.0294.

As for `CCOC(=O)CCN1C(=O)[C@H]2[C@H]3[C@H](O)[C@H](O)CC(=NOCc4ccccc4)[C@@H]3CC[C@H]2C1=O`, the z-score was -0.505 (inactive) in assay [1]; 1.61 (inactive) in assay [3]; 0.885 (inactive) in [4]; -0.059 (inactive) in assay [5]; 0.429 (inactive) in assay [6]; -0.32 in [7]. The z-score in [8] was -0.104 (inactive); in assay [9], 0.593 (inactive); in assay [10], 1.14; in assay [11], 0.16; in assay [12], 0.112; in assay [13], -0.149. Further, the z-score was -0.104 in [14]; 1.16 in assay [15]; -0.761 in [16]; -0.522 (inactive) in assay [17]; -0.043 in assay [18]; -0.362 in [19]. For the same compound, the z-score in assay [20] was -0.0452 (inactive). The composite z-score in [2] is -0.094.

Regarding `CCOc1ccc(N2C(=O)/C(=C/C=C/c3ccccc3OC)S(=O)(=O)C2c2cccc([N+](=O)[O-])c2)cc1` (stereo not given), the z-score was 3.21 (inactive) in [1]; 1.03 (inactive) in assay [3]; 0.282 (inactive) in assay [4]; -1.1 (inactive) in assay [5]; -1.04 (inactive) in [6]; 2.38 in assay [7]. The z-score in [8] was 0.5 (inactive); in assay [9] it was 0.389 (inactive); in assay [10], 1.49; in assay [11], 1.18; in [12], 1.39; in assay [13], 0.136. In addition, the z-score in [14] was -2.72; in [15], -0.879; in [16] it was -0.855; in [17], -0.125 (inactive); in assay [18], -0.732; in assay [19], -0.0787. In addition, the z-score in assay [20] is 0.0969 (inactive). Besides, the composite z-score in [2] was -0.0193.

Consider `CO[C@H]1COC(=O)[C@H](C)COC(=O)CC=C[C@@H](C)[C@H](OC)COC(=O)CC=C[C@@H]1C`, for which the z-score in assay [1] was 0.738 (inactive); in assay [3], -0.654 (inactive); in assay [4], -0.285 (inactive); in [5], -0.654 (inactive); in [6], -0.188 (inactive); in assay [7] it was 0.648. In addition, the z-score in assay [8] is -0.347 (inactive); in [9], 0.0281 (inactive); in assay [10], 0.625; in assay [11], 0.593; in assay [12], -0.101; in assay [13], 0.968. In addition, the z-score in [14] is 0.191; in [15], -0.0736; in assay [16] it was 0.69; in assay [17] it was 0.0241 (inactive); in [18], 0.405; in assay [19], 0.601. The z-score in [20] was 0.239 (inactive). This compound yielded a composite z-score in assay [2] of -0.196.

Take `CC[C@@H](c1ccccc1)n1c(=O)n2n(c1=O)[C@H]1[C@H](O)[C@@H]3O[C@@H]3C(=NOCC(C)C)[C@H]1CC2`: the z-score in assay [1] was -1.11 (inactive); in assay [3], -0.0462 (inactive); in [4] it was -0.155 (inactive); in assay [5], 0.282 (inactive); in assay [6] it was -0.0656 (inactive); in assay [7] it was 0.123. Also, the z-score in assay [8] was 1.72 (inactive); in assay [9] it was 0.386 (inactive); in assay [10], 0.371; in assay [11], -0.342; in [12], 0.245; in assay [13], -0.389. The z-score is -0.288 in assay [14]; 0.44 in [15]; -1.16 in assay [16]; -1.67 (inactive) in [17]; -0.0693 in [18]; 0.448 in assay [19]. Also, the z-score in assay [20] was 0.276 (inactive). This compound yielded a composite z-score in assay [2] of -0.0508.

Consider `CO[C@H]1COC(=O)[C@@H]2CCCN2C(=O)[C@@H](C)COC(=O)CC=C[C@@H]1C`, for which the z-score is 0.737 (inactive) in [1]; 0.464 (inactive) in [3]; 0.279 (inactive) in assay [4]; 0.61 (inactive) in [5]; 0.27 (inactive) in [6]; -0.552 in assay [7]. The z-score was -0.281 (inactive) in [8]; 0.0546 (inactive) in assay [9]; -0.48 in assay [10]; 0.12 in [11]; -0.142 in [12]; -0.364 in assay [13]. Also, the z-score was -0.122 in assay [14]; 0.358 in assay [15]; 0.00983 in assay [16]; -0.418 (inactive) in assay [17]; 0.604 in [18]; 0.0689 in assay [19]. Moreover, the z-score in assay [20] is 0.314 (inactive). The compound also registered a composite z-score in assay [2] of -0.198.

As to `C=CC[C@]1(C(=O)NCc2ccccc2)N=C(c2ccc(OCCCO)cc2)O[C@H]1c1ccccc1`, the z-score in assay [1] is -0.0491 (inactive); in [3] it was 14.6 (active); in assay [4], 1.83 (inactive); in assay [5] it was 0.668 (inactive); in [6], 1.26 (inactive); in assay [7] it was -0.0429. Besides, the z-score in assay [8] is -2.86 (inactive); in assay [9] it was -0.495 (inactive); in assay [10], -1.96; in assay [11], -1.38; in assay [12] it was 0.43; in assay [13], -1.98. Besides, the z-score in assay [14] is -2.75; in assay [15], -3.75; in assay [16], -0.022; in assay [17], -0.18 (inactive); in assay [18], -1.31; in [19], -0.988. For the same compound, the z-score in [20] is 0.953 (inactive). In [2], this compound came in with a composite z-score of 0.398.

For the compound `C#C[C@@H](CC)O[Si](C#Cc1ccc(Oc2ccccc2)cc1)(C(C)C)C(C)C`, the z-score in [1] was -0.49 (inactive); in [3], 0.788 (inactive); in assay [4], 1.4 (inactive); in assay [5], -1.4 (inactive); in assay [6], 0.335 (inactive); in assay [7], -0.724. Further, the z-score in assay [8] was 0.278 (inactive); in assay [9] it was -0.366 (inactive); in assay [10] it was -1.51; in [11], -2.96; in assay [12], -1.01; in assay [13], -2.63. The z-score in [14] was -2.97; in [15], -4.2; in assay [16], -2.29; in [17], -0.068 (inactive); in assay [18] it was -0.291; in assay [19], -1.11. The z-score in [20] is -0.936 (inactive). The composite z-score in assay [2] is 0.0404.

Take `Cn1c(=O)n2n(c1=O)[C@H]1[C@H](O)[C@@H]3O[C@@H]3C(=NOC[C@@H](O)COCc3ccco3)[C@H]1CC2`: the z-score is 0.301 (inactive) in [1]; 0.697 (inactive) in assay [3]; -0.507 (inactive) in [4]; 0.671 (inactive) in assay [5]; 0.08 (inactive) in assay [6]; 0.0625 in [7]. In addition, the z-score in [8] was -1.04 (inactive); in assay [9], 0.733 (inactive); in assay [10] it was 0.59; in [11], 0.981; in [12], 0.323; in assay [13], 1.41. In addition, the z-score in assay [14] was 0.287; in [15] it was 0.588; in assay [16], 1.41; in assay [17], -0.439 (inactive); in assay [18], -0.402; in assay [19] it was -0.397. In addition, in assay [20], the z-score is -0.195 (inactive). In addition, the composite z-score in assay [2] was 0.946.
